Results taken from the supplement of paper PMC11732987, “Enantioselective OTUD7B fragment discovery through chemoproteomics screening and high-throughput optimisation” (Communications Chemistry, 2025).
Values without a mark were called inactive.

Columns and labels:
Experiment in all cases: log2 ratio of Biotin-Ahx-Ub-VS probe labelling (fragment/DMSO); higher = less target engagement (more negative = stronger competition), active = hit call of the paper (q ≤ 0.05, log2 ratio ≤ -1)
Settings in all cases: compound concentration: 200 uM; treatment time: 3 h
ALG13 = molecular target: T1, ALG13 (UniProt Q9NP73)
T1 sequence (whole entry): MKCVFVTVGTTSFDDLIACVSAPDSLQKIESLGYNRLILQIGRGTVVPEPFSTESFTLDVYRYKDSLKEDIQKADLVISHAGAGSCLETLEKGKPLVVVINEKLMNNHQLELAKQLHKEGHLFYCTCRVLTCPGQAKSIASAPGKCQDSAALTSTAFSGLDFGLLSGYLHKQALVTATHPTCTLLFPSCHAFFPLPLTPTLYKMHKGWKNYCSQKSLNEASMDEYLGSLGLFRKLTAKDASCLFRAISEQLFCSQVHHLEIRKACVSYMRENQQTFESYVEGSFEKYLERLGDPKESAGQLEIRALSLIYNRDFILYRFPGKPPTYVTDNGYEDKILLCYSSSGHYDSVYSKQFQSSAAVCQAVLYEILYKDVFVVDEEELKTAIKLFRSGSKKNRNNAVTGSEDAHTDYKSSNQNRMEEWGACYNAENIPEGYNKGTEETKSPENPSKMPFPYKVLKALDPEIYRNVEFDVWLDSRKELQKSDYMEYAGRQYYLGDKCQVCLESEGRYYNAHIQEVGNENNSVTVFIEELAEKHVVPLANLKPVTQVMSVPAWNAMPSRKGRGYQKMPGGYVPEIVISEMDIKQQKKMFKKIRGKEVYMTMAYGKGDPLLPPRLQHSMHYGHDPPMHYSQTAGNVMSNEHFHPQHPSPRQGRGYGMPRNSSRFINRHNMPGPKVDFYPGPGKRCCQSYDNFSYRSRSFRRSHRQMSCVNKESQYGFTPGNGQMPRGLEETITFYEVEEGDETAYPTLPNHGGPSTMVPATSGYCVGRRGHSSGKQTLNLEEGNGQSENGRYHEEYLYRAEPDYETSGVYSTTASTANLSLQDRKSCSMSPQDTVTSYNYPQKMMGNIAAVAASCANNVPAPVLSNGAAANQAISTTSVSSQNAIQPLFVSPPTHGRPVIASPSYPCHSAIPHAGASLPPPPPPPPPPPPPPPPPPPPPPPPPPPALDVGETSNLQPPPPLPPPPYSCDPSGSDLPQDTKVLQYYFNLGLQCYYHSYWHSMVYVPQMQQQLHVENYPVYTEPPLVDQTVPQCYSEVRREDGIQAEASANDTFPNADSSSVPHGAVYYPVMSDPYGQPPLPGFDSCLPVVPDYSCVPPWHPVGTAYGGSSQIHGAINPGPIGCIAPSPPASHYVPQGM
Procedure, shortened: (§1)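 Triplicate samples of HEK293T lysate, 495 µg each, received fragment at 200 µM or vehicle for 3 h, followed by Biotin-Ahx-Ub-VS (0.5 µM final) for 1 h. After NeutrAvidin enrichment of labelled DUBs and LysC/trypsin digestion, peptides were run by diaPASEF LC-MS/MS. The values are average log2 fragment/vehicle ratios from global-median-normalised Spectronaut label-free quantities, tested by unpaired t-test on proteins having ≥2 unique peptides.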

ATXN3 = ATXN3 (UniProt P54252)
ATXN3, sequence (P54252 whole entry): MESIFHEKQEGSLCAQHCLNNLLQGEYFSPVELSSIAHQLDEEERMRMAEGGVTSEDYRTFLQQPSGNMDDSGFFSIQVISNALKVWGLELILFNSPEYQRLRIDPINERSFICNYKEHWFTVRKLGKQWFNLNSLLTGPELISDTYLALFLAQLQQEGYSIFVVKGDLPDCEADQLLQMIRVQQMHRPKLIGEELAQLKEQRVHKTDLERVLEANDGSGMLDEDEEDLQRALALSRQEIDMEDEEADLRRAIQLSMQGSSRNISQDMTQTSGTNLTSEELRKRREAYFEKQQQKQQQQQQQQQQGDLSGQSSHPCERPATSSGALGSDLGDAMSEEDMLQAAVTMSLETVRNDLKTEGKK
Procedure, shortened: as §1

BAP1 = molecular target: T2, BAP1 (UniProt Q92560)
T2 sequence (whole entry): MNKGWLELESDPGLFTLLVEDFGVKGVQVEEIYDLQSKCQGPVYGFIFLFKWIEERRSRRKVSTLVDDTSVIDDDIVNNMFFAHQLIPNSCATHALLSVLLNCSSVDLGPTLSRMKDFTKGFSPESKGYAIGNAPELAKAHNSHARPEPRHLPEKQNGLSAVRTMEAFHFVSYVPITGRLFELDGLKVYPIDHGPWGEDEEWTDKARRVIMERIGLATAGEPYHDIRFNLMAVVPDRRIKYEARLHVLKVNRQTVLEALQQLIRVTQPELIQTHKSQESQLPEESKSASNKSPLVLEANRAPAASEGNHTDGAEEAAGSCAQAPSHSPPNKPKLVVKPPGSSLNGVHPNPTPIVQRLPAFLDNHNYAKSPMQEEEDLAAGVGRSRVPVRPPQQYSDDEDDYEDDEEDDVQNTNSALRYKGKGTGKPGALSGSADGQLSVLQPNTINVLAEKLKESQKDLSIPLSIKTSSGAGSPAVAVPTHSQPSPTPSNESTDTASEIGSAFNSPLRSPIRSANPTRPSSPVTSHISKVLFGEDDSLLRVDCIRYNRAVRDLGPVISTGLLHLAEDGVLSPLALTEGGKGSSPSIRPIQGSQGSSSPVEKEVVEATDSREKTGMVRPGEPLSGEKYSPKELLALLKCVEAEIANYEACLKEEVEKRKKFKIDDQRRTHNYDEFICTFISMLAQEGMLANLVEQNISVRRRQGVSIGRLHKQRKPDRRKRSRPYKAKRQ
Procedure, shortened: as §1

EIF3F = EIF3F (UniProt O00303)
EIF3F, sequence (O00303 whole entry): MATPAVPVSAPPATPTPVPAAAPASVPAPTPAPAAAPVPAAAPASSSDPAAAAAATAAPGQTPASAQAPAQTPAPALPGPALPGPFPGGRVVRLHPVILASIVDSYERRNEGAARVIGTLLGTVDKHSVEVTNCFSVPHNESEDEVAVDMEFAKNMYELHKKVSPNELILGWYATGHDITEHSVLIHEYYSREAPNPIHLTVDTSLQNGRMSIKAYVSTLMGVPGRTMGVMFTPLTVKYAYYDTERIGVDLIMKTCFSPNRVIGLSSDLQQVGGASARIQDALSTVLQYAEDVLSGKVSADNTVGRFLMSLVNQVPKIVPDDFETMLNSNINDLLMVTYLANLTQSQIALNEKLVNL
Procedure, shortened: as §1

EIF3H = EIF3H (UniProt O15372)
EIF3H, sequence (O15372 whole entry): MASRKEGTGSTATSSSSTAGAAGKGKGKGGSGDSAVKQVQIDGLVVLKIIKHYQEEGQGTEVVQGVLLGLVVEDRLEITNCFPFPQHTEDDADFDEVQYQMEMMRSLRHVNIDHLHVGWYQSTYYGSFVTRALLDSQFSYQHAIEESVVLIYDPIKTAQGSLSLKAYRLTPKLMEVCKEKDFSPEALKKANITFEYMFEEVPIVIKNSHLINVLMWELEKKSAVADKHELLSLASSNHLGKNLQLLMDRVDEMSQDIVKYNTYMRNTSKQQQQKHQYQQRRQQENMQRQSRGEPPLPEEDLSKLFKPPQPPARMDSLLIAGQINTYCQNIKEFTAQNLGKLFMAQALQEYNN
Procedure, shortened: as §1

FAM105A = molecular target: T3, FAM105A (UniProt Q9NUU6)
T3 sequence (whole entry): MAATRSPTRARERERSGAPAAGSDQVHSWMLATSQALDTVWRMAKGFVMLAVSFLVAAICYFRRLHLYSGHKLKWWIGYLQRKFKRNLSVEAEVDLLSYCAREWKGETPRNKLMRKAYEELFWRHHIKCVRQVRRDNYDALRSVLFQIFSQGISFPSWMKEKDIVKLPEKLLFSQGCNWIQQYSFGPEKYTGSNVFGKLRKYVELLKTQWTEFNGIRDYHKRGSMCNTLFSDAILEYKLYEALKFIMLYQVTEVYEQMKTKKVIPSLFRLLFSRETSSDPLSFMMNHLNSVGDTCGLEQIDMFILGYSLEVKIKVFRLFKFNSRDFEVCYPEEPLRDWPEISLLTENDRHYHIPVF
Procedure, shortened: as §1

OTUB1 = OTUB1 (UniProt Q96FW1)
OTUB1, sequence (Q96FW1 whole entry): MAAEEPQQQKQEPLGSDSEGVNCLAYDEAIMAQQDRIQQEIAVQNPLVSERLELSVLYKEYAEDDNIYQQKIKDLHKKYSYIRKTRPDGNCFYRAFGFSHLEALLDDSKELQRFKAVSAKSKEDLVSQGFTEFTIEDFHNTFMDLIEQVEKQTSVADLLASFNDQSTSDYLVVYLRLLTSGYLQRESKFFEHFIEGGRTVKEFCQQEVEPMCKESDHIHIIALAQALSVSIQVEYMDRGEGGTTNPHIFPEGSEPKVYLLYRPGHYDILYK
Procedure, shortened: as §1

OTUD4 = molecular target: T4, OTUD4 (UniProt Q01804)
T4 sequence (whole entry): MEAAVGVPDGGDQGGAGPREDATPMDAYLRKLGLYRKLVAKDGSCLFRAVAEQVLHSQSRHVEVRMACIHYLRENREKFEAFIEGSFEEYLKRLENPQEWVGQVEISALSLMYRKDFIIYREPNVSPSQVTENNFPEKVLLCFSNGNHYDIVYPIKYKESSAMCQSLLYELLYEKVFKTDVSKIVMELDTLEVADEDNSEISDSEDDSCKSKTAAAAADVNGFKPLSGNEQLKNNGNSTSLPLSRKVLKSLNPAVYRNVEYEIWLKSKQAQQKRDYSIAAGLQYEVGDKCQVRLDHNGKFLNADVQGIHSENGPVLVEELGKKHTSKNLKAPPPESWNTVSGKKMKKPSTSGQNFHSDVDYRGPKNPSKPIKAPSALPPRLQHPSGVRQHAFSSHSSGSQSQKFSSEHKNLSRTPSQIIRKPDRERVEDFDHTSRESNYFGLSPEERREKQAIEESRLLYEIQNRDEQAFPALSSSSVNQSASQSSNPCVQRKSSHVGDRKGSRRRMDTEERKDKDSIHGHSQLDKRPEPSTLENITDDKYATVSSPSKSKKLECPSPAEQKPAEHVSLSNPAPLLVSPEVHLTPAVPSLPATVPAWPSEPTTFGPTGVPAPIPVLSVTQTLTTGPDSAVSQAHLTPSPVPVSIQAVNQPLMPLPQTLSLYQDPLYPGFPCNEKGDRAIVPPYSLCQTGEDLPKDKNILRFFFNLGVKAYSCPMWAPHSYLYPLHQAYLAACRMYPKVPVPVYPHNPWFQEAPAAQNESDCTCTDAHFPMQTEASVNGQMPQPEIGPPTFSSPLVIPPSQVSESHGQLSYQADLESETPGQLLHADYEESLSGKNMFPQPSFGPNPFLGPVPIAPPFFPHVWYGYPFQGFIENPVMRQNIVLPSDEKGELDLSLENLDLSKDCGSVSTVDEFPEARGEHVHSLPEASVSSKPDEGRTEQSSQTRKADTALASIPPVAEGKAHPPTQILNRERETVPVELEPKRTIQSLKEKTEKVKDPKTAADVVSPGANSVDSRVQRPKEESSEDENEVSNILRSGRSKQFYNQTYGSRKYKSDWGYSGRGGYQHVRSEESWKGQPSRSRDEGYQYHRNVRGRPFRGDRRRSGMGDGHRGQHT
Procedure, shortened: as §1

OTUD5 = molecular target: T5, OTUD5 (UniProt Q96G74)
T5 sequence (whole entry): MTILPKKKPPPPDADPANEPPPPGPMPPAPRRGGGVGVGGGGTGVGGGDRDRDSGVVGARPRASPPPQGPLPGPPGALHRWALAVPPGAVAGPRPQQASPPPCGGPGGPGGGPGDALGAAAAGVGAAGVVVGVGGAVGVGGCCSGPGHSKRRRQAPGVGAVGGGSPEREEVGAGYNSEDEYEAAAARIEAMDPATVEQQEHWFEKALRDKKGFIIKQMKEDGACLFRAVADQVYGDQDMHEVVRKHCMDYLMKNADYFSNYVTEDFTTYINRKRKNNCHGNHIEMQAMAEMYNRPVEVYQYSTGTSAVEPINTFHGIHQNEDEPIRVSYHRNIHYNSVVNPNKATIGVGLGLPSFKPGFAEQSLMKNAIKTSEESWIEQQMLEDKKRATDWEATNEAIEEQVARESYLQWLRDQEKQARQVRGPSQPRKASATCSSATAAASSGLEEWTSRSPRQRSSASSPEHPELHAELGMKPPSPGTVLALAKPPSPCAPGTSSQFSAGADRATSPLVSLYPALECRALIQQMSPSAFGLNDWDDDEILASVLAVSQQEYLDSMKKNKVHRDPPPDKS
Procedure, shortened: as §1

Row | SMILES | log2 ratio of Biotin-Ahx-Ub-VS probe labelling (ALG13) | log2 ratio of Biotin-Ahx-Ub-VS probe labelling (ATXN3) | log2 ratio of Biotin-Ahx-Ub-VS probe labelling (BAP1) | log2 ratio of Biotin-Ahx-Ub-VS probe labelling (EIF3F) | log2 ratio of Biotin-Ahx-Ub-VS probe labelling (EIF3H) | log2 ratio of Biotin-Ahx-Ub-VS probe labelling (FAM105A) | log2 ratio of Biotin-Ahx-Ub-VS probe labelling (OTUB1) | log2 ratio of Biotin-Ahx-Ub-VS probe labelling (OTUD4) | log2 ratio of Biotin-Ahx-Ub-VS probe labelling (OTUD5)
1 | Cc1cc(C(=O)NC2CCN(C(=O)CCl)CC2)no1 | 0.0715 | -0.572 | -0.339 | -0.05 | 0.0609 | 0.133 | -0.0459 | -0.297 | -0.298
2 | O=C(CCl)NCc1noc(C2CC2)n1 | 0.174 | -0.198 | -1.08 (active) | -0.262 | 0.143 | 0.00371 | -0.305 | -0.405 | -0.391
3 | CC(NC(=O)CCl)c1csc(-c2ccccc2)n1.Cl (stereo unspecified) | 0.0117 | -0.556 | -3.84 (active) | -0.0347 | -0.03 | 0.268 | -0.0384 | -1.31 (active) | -0.527
4 | O=C(CCl)N1CCC(S(=O)(=O)c2ccc(F)cc2)CC1 | -0.536 | -0.72 | -1.46 (active) | -0.133 | 0.256 | -0.39 | 0.147 | -0.273 | -0.457
